{"source": "PubChem BioAssay AID488890", "about": "(Southern Research Specialized Biocontainment Screening …, 2010)", "note": "In all, about 320,000 compounds went through this assay and about 1,300 (0.41%) were called active. Not shown: some 3% with an inconclusive outcome. How the calls were made is not given here. Only a sample is shown. Measured potencies and affinities stand elsewhere."}
{"test": "growth inhibition of non-replicating M. tuberculosis (AID 488890);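 further: plate controls were DMSO cells for no effect and high antibiotic wells for full effect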", "details": "Mycobacterium tuberculosis non-replicating, at 25 µM, stronger effect = higher value", "units": {"inhibition": "%"}}
{"smiles": "Cc1cc(/C=C2\\NC(=O)NC2=O)c(C)n1-c1cccnc1", "inhibition": -6.79}
{"smiles": "S=C(Nc1ccccc1)N1CCC(Cc2ccccc2)CC1", "inhibition": 5.68}
{"smiles": "COc1ccc(O)c(/C=N/NC(=O)c2cccc(N3CCCC3=O)c2)c1", "inhibition": 5.55}
{"smiles": "O=C(N/N=C/c1cc(Br)ccc1O)c1cccc(N2CCCC2=O)c1", "inhibition": 54.7}
{"smiles": "CCC1(CC)C(=O)N(C)C(=O)NC1=NC", "inhibition": -9.72}
{"smiles": "O=C(N/N=C/c1ccccc1[N+](=O)[O-])c1cccs1", "inhibition": 55.4}
{"smiles": "O=C(N/N=C\\c1cc2c(cc1[N+](=O)[O-])OCO2)c1cccs1", "inhibition": 16.5}
{"smiles": "O=[N+]([O-])c1cccc(/C=N\\N=C2c3ccccc3-c3ccccc32)c1O", "inhibition": 22}
{"smiles": "O=[N+]([O-])c1ccc(O)c(/C=N\\N=C2c3ccccc3-c3ccccc32)c1", "inhibition": 72.8}
{"smiles": "O=[N+]([O-])c1cccc(C=Nc2cccc3ccccc23)c1O", "inhibition": 55.1}
{"smiles": "CN(C)/N=C/c1cc([N+](=O)[O-])ccc1O", "inhibition": -5.98}
{"smiles": "c1ccc(CN2CCNCC2)nc1", "inhibition": -22.1}
{"smiles": "CCOc1ncccc1C(=O)OCC(=O)N1CCN(S(=O)(=O)c2ccccc2)CC1", "inhibition": -4.22}
{"smiles": "CCOc1ccc(/C=N/OCC(=O)NCc2ccc3c(c2)OCO3)cc1OC", "inhibition": 13}
{"smiles": "CCNC(=O)CSc1nnc(-c2cccs2)o1", "inhibition": 61.4}
{"smiles": "Cc1ccc(S(=O)(=O)Nc2cccc3ncccc23)cc1", "inhibition": 15.3}
{"smiles": "Cc1ccc(S(=O)(=O)Nc2ccnc3ccccc23)cc1", "inhibition": -9.89}
{"smiles": "O=C(NNC1OC(CO)C(O)C(O)C1O)c1cccnc1", "note": "(centres undefined)", "inhibition": -18.5}
{"smiles": "CCOC(=O)c1c(-n2cnnn2)sc2c1CCCC2", "inhibition": 0.53}
{"smiles": "CCCS(=O)(=O)c1nc(S(=O)(=O)c2ccc(Cl)cc2)c(N2CCC(O)CC2)s1", "inhibition": 9.91}
{"smiles": "COC(=O)Cn1cc(C#N)c2ccccc21", "inhibition": 51.2}
{"smiles": "CC(C)OC(=O)Cn1cc(C#N)c2ccccc21", "inhibition": 17}
{"smiles": "CCc1cccc2c(C#N)cn(CC(=O)N3CCOCC3)c12", "inhibition": -9.31}
{"smiles": "CCn1c(-c2ccccc2)ccc(C#N)c1=O", "inhibition": -0.3}
{"smiles": "CCc1cccc2c(C#N)cn(CC(=O)NCCOC)c12", "inhibition": 2.34}
{"smiles": "CCOC(=O)Cn1c(-c2ccccc2)cc(SC)c(C#N)c1=O", "inhibition": 37.8}
{"smiles": "Cc1cc(Cl)ccc1OCC(=O)Nc1cccnc1", "inhibition": 41}
{"smiles": "C[C@]12C(=O)N(c3ccccc3)C(=O)N1[C@H]1c3ccccc3OC[C@@H]1[C@H]2c1ccccc1", "inhibition": 79}
{"smiles": "Cn1c2ccccc2c2cc(/C=N/NC(=O)c3cc(O)cc(O)c3)ccc21", "inhibition": -7.45}
{"smiles": "O=C(O)c1cccc(NS(=O)(=O)/C=C/c2ccccc2)c1", "inhibition": -0.77}
{"smiles": "O=C(O)c1ccc(NS(=O)(=O)/C=C/c2ccccc2)cc1", "inhibition": -4.07}
{"smiles": "O=C(Nc1ccc(F)cc1)C1CCCCC1", "inhibition": 42.2}
{"smiles": "CC(=O)Nc1ccc(NC(=S)NC(=O)C2CCCC2)cc1", "inhibition": 30.2}
{"smiles": "OCC1(CCOc2ccccc2)CCN(Cc2ccc3c(c2)OCCO3)CC1", "inhibition": 14.7}
{"smiles": "COC(=O)C(NC(C)=O)(Nc1nc2ccc(S(C)(=O)=O)cc2s1)C(F)(F)F", "note": "(centres undefined)", "inhibition": -2.55}
{"smiles": "COc1ccccc1C(CCNCc1ccccc1)c1ccc(OC(C)C)cc1", "note": "(centres undefined)", "inhibition": 68.5}
{"smiles": "COc1ccc(C(CCNCc2ccc(OC)c(OC)c2)c2ccc(F)cc2)cc1", "note": "(centres undefined)", "inhibition": 76.8}
{"smiles": "O=C(O)c1cc2c(N3CCC(Cc4ccccc4)CC3)ncnc2s1", "inhibition": 11.8}
{"smiles": "c1ccc2c(Cn3ccnc3)cccc2c1", "inhibition": -22.3}
{"smiles": "NC1=NC[C@@H](Cc2ccc(O)cc2)N1CCc1cccc2ccccc12", "inhibition": 64.2}
{"smiles": "CC(C)C[C@H]1CN=C(Nc2ccccc2)N1CCC1CCCC1", "inhibition": 65.2}
{"smiles": "NC1=NC[C@H](Cc2ccc(O)cc2)N1CCc1cccc(F)c1", "inhibition": 1.77}
{"smiles": "CC(C)C[C@H]1CN=C(Nc2ccccc2)N1CCC1CCCCC1", "inhibition": 25.8}
{"smiles": "CN(C)C1=NC[C@H](Cc2ccccc2)N1CCCC1CCCC1", "inhibition": 77}
{"smiles": "NC1=NC[C@H](Cc2ccccc2)N1CC1CCCCC1", "inhibition": 17}
{"smiles": "CCC(=O)N1CCc2cc(S(=O)(=O)N3CCN(c4cc(C)ccc4C)CC3)ccc21", "inhibition": -5.69}
{"smiles": "COc1ccc(-c2cn3nc(C)c(C)nc3n2)cc1OC", "inhibition": -17}
{"smiles": "Cc1nnc(Sc2c(-c3ccccc3)c3ccc(Cl)cc3[nH]c2=O)s1", "inhibition": 31.4}
{"smiles": "COc1ccc(C(=O)Nc2nnc(C3=COCCO3)o2)cc1OC", "inhibition": -10.9}
{"smiles": "O=C(Nc1nnc(C2=COCCO2)o1)c1ccc(S(=O)(=O)N2CCCC2)cc1", "inhibition": 6.48}
{"smiles": "CC(=O)Nc1nnc(C2=COCCO2)o1", "inhibition": 3.17}
{"smiles": "COc1cc(C(=O)Nc2nnc(C3=COCCO3)o2)cc(OC)c1OC", "inhibition": -6.31}
{"smiles": "CN(C)c1ccc(C(=O)Nc2nnc(C3=COCCO3)o2)cc1", "inhibition": -3.42}
{"smiles": "CS(=O)(=O)c1cccc(C(=O)Nc2nnc(C3=COCCO3)o2)c1", "inhibition": 22.2}
{"smiles": "O=C(O)CN1C(=O)c2cccc3c(Br)ccc1c23", "inhibition": 2.53}
{"smiles": "CCOC(=O)Cn1nnnc1CN(CCc1ccccc1)Cc1cc2cc(CC)ccc2[nH]c1=O", "inhibition": -14.2}
{"smiles": "COc1ccc(Nc2nc3cc(C)ccc3cc2C#N)c(OC)c1", "inhibition": -16.1}
{"smiles": "Cc1cc(NC(=O)Cn2nnc3sc4c(c3c2=O)CCCC4)no1", "inhibition": 9.47}
{"smiles": "CCCn1c(C(C)NC(=O)c2ccccc2)n[nH]c1=S", "note": "(centres undefined)", "inhibition": 13.1}
{"smiles": "COc1cccc(-c2ccc(NC(=O)C3CCCN(Cc4nccn4C)C3)cc2)c1", "note": "(centres undefined)", "inhibition": 58}
{"smiles": "O=C(Nc1cc(Cl)ccc1-n1cncn1)c1cc(F)c(F)c(F)c1F", "inhibition": 14}
{"smiles": "COc1cc(/C=C2\\SC(=O)N(CC(=O)Nc3ccc(C)cc3)C2=O)cc(Cl)c1OCC(=O)O", "inhibition": 12.1}
{"smiles": "O=C(NCC1CCCCC1)c1cccc([N+](=O)[O-])c1", "inhibition": 69.2}
{"smiles": "O=C(NCCCCc1ccccc1)c1ccc(Br)o1", "inhibition": 45.4}
{"smiles": "Cc1ccc(CC(=O)NCCCc2ccccc2)cc1", "inhibition": 21.6}
{"smiles": "O=C(NCCNC(=O)c1ccc(Br)o1)c1ccc(Br)o1", "inhibition": -3.49}
{"smiles": "O=C(CCNC(=O)c1ccc([N+](=O)[O-])cc1)NCc1cccs1", "inhibition": -8.88}
{"smiles": "O=C(NCC1CCN(C(=O)c2ccc([N+](=O)[O-])cc2)CC1)c1ccc([N+](=O)[O-])cc1", "inhibition": 4.24}
{"smiles": "O=C(NCc1cccs1)c1ccccc1", "inhibition": 64.8}
{"smiles": "CCCCNC(=O)Cc1ccc(Br)cc1", "inhibition": 74}
{"smiles": "C=CCC[C@@H](Cc1ccc(F)cc1)C(=O)OC[C@@H](Cc1c[nH]c2ccccc12)NC(=O)[C@H](CC=C)CC(=O)N[C@H](CO)Cc1ccccc1", "inhibition": -0.91}
{"smiles": "CCCCOc1ccc(C(=O)OCC(=O)c2c(N)n(C)c(=O)n(C)c2=O)cc1", "inhibition": 27.4}
{"smiles": "O=C(NCCCn1ccnc1)c1cccc(Br)c1", "inhibition": -17.6}
{"smiles": "COCC(=O)Nc1nc2n(n1)C(c1ccccc1Cl)CC(c1ccc(OC)cc1)N2", "note": "(centres undefined)", "inhibition": 24.1}
{"smiles": "COC(=O)c1ccc(CS(=O)(=O)c2ccccc2C)o1", "inhibition": 2.59}
{"smiles": "CCCn1c(N)c(C(=O)CSc2nc3ccccc3c(=O)n2Cc2ccccc2)c(=O)[nH]c1=O", "inhibition": 21}
{"smiles": "COc1ccc(/C=N/NC(=O)c2ccn[nH]2)cc1Cn1cc([N+](=O)[O-])cn1", "inhibition": -4.11}
{"smiles": "O=C(Nc1ccc(Cl)cn1)c1cc2c(s1)-c1ccccc1OC2", "inhibition": 27.1}
{"smiles": "O=C(NCc1ccncc1)c1ccc(Br)o1", "inhibition": 12.8}
{"smiles": "O=C(NCCNC1CCCCC1)c1ccco1", "inhibition": -9.39}
{"smiles": "O=C(CNC(=O)c1ccco1)NC1CCCCCC1", "inhibition": 5.43}
{"smiles": "O=C(O)c1ccc(CNC(=O)c2ccc(Br)o2)cc1", "inhibition": 21.4}
{"smiles": "O=C(NCc1ccccc1)c1ccc(Br)o1", "inhibition": 77.6}
{"smiles": "O=C(CNC(=O)c1ccc(Br)o1)NCc1ccc(F)cc1", "inhibition": 23.3}
{"smiles": "C=CCn1c(O)c(C(CC)=Nc2cc(OC)ccc2OC)c(=O)[nH]c1=O", "inhibition": 7.07}
{"smiles": "CCNC(=S)NNC(=O)c1ccccc1OC(F)F", "inhibition": -5.06}
{"smiles": "COc1ccc(CC(C(=O)Nc2ccc(OC)cc2)c2nn[nH]n2)cc1", "note": "(centres undefined)", "inhibition": 8.92}
{"smiles": "Cc1cc(=O)oc2cc(NC(=S)NCc3cccnc3)ccc12", "inhibition": -4.07}
{"smiles": "CCCC(=O)c1cc2c(cc1NC(=O)c1ccccc1F)OCCO2", "inhibition": 4.71}
{"smiles": "CC(=O)N1CCc2c(sc3c2c(=O)n(-c2ccccc2)c(=O)n3Cc2ccccc2Cl)C1", "inhibition": -8.11}
{"smiles": "O=C(NCCCn1ccnc1)Nc1ccc2c(c1)OCO2", "inhibition": -2.69}
{"smiles": "Cc1cc(C)c(NC(=O)C2=COCCO2)c(C)c1", "inhibition": -16.1}
{"smiles": "Cc1cc(C)c(-c2csc(NC(=O)C3=COCCO3)n2)c(C)c1", "inhibition": 34.2}
{"smiles": "Cc1nc(-c2ccc(-n3nncc3-c3ccco3)cc2)cs1", "inhibition": 58.1}
{"smiles": "Cc1ccc(C(=O)O/N=C(\\N)Cc2cccs2)c(Cl)c1", "inhibition": 60.4}
{"smiles": "C#CCOCCOCCOCCNc1nc(N2CCN(C(=O)[C@H](CCC(=O)O)n3cc(C(N)CC(C)C)nn3)CC2)nc(N2CCN(C(=O)[C@H](CCC(=O)O)n3cc(C(N)[C@H](C)CC)nn3)CC2)n1", "note": "(some centres undefined)", "inhibition": -2.67}
{"smiles": "CCc1nc(CN2CCN(c3cc(C(F)(F)F)ccn3)CC2)c(C)[nH]1", "inhibition": 20.5}
{"smiles": "CCN(CC)CCNC(=O)c1cc2c(-c3ccc(Cl)cc3)nn(C)c2s1", "inhibition": 67.4}
{"smiles": "CCCCN(CC)CCCNC(=O)c1cc2c(-c3ccc(OC)c(OC)c3)nn(C)c2s1", "inhibition": 34.8}
{"smiles": "Cc1nc(C(=O)N(C)C)nn1-c1ccc(Cl)cc1Cl", "inhibition": -3}
{"smiles": "COc1ccc(NC(=O)C2=Cc3ccccc3OC2)cc1", "inhibition": 76.7}
{"smiles": "COc1ccc(C(CNC(=O)CSc2ccc(Br)cc2C)N2CCOCC2)cc1", "note": "(centres undefined)", "inhibition": 7.11}
{"smiles": "CCN1C(=O)/C(=C\\N(C(C)=O)c2ccccc2)OC1=S", "inhibition": 6.17}
{"smiles": "CCc1nc(N(CC)CC)c2oc3ccccc3c2n1", "inhibition": 25.6}
{"smiles": "c1ccc(Oc2nc(-c3cccnc3)nc3ccccc23)cc1", "inhibition": 18.6}
{"smiles": "Cc1ccc(Oc2nc(-c3cccnc3)nc3ccccc23)c([N+](=O)[O-])n1", "inhibition": -3.06}
{"smiles": "Fc1ccc(F)c(NC2=NCCCCC2)c1", "inhibition": -19}
{"smiles": "O=C(NNC1=C(C(=O)C(F)(F)F)CCC1)c1cccnc1", "inhibition": -16.6}
{"smiles": "O=C(NNC1=C(C(=O)C(F)(F)F)CCC1)c1cccc(O)c1", "inhibition": 58.3}
{"smiles": "O=C(NNC1=C(C(=O)C(F)(F)F)CCC1)c1ccncc1", "inhibition": 56.2}
{"smiles": "COc1ccccc1C(=O)NNC1=C(C(=O)C(F)(F)F)CCC1", "inhibition": 77.4}
{"smiles": "Cc1ccc(CNC(=O)CN(c2ccc(C(C)C)cc2)S(=O)(=O)c2c(C)noc2C)cc1", "inhibition": 7.31}
{"smiles": "Cc1ccsc1/C=N/NC(=O)Cn1nc(C)c([N+](=O)[O-])c1C", "inhibition": -14.9}
{"smiles": "COc1ccccc1N1C[C@@H]2C[C@@H](c3ccco3)N3CCC[C@@]23C1=O", "inhibition": 14.9}
